# G9a inh: blocks human histone lysine methyltransferase G9a; G9a H3K9 monomethylation, AlphaScreen, 2 h; Q96KQ7; 8.8% of 350,000 active; Potency, µM (doses to about 102 µM), for inactives: at the top dose activity, negative = inhibition, actives largely listed as inhibitors; further: on the % scale 0 is the no-effect control and ±100 the full control effect; nearly all actives have a fitted effect of over 75% in size
#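 Chemiluminescent proximity detection of H3K9 monomethylation, read after 10 min bead incubation in the dark. Reaction: 20 nM G9a, 500 nM biotin-H3K9 peptide, 20 uM SAM cofactor, 2 h, room temperature, following 15 min enzyme-compound preincubation.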
# BAZ2B inh: BAZ2B (human) inhibition | Q9UIF8 | AlphaScreen BAZ2B-H3K14Ac peptide displacement | Potency, µM (titrated, usually from 114 µM), for inactives: top-dose activity change, negative = inhibition, actives largely listed as inhibitors | 4.4% of 360,000 active; further: on the % scale 0 is the no-effect control and ±100 the full control effect; nearly all actives have a fitted effect of over 60% in size
#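 AlphaScreen displacement: compounds (up to 110uM) incubated 30 min at room temperature with a preformed 50 nM BAZ2B/50 nM biotinylated H3K14Ac peptide complex in PBS pH 7.4 with Tween-20. Donor and acceptor beads at 10 ug/mL final added, 20 min light-protected before reading.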
# JMJD2A Tudor inh: JMJD2A Tudor domain (human) inhibition. O75164. AlphaScreen JMJD2A-Tudor / H3K4me3 peptide binding. Potency, µM (series often up to 114 µM), inactives show top-dose activity change, negative = inhibition, actives largely listed as inhibitors. 4.4% of 390,000 active; further: on the % scale 0 is the no-effect control and ±100 the full control effect; nearly all actives have a fitted effect of over 50% in size
# HP1b binding inh: HP1-beta chromodomain-methylated histone interaction inhibition. P83916. AlphaScreen HP1-beta / biotin-H3K9me3 peptide binding. Potency, µM (titrated, usually from 114 µM), for inactives: at the top dose activity change, negative = inhibition, usual class: inhibitors. 0.56% of 390,000 active. AID 540317; further: nearly all actives have a fitted effect of over 70% in size
#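 HP1-beta protein (50 nM final) preincubated 30 min at room temperature with biotinylated H3(1-18)K9me3 peptide (50 nM) in PBS pH 7.4, 0.01% Tween-20, then compound added for 30 min. AlphaScreen streptavidin donor/nickel chelate acceptor beads (10 ug/mL final), 30 min dark, luminescence read.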
# L3MBTL1 block: inhibitors of human L3MBTL1. AlphaScreen L3MBTL1–H3K9me1 peptide binding. Potency, µM (titrated, usually from 57.1 µM), inactives show top-dose activity, negative = inhibition, hits mostly inhibitors. 0.66% of 230,000 active; further: on the % scale 0 is the no-effect control and ±100 the full control effect; nearly all actives have a fitted effect of over 60% in size
#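 First, the protein-peptide complex forms for 30 min at room temperature (L3MBTL1 50 nM, biotinylated H3K9me1 peptide 75 nM). Next, compounds are pin-transferred and incubated 30 min. Finally, AlphaScreen beads are added and read after 30 min.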
# * = called active by the depositor; ? = inconclusive; / = not tested or not shown; [ ] = another dose, or the depositor's remark. Hits are enriched below; roughly 11% of the tested compounds scored in any of these assays. The call rests on the fitted dose curve; in most records, active means well fitted inhibition curve with a large enough effect; inconclusive means small, poorly fitted or top-dose-only effect; inactive means no such curve, though single readings can be large or run the other way. Potency means the concentration at half of the fitted maximal effect.
SMILES,G9a inh,BAZ2B inh,JMJD2A Tudor inh,HP1b binding inh,L3MBTL1 block
CC(COc1cccc2ccccc12)CN1CCN(C)CC1 (centres undefined),45µM*,4%,-19%,19%,?
CC(=C/c1ccco1)/C=N/N1CCN(c2ccccc2)CC1,-8%,?,12%,20%,-25%
S=c1[nH]nc(C2CCCCC2)n1/N=C/c1ccc(Cl)cc1,40µM*,-22%,-31%,13%,/
NC(=O)CN1C(=O)C(=O)N(Cc2cccc(C(F)(F)F)c2)C1=O,?,-31%,5%,30%,/
O=[N+]([O-])c1ccc(-c2c[nH]c(=S)[nH]2)cc1,2µM*,-2%,?,?,?
COc1ccc([N+](=O)[O-])cc1N(CC(O)CN1CCCCC1)S(=O)(=O)c1ccccc1 (centres undefined),/,-13%,-16%,9%,-9%
CCOc1ccc(NC(=O)c2sc3nc(-c4ccc(OC)cc4)cn3c2C)cc1,-3%[59 µM],-7%,-15%,17%[57 µM],/
COc1ccccc1N=Nc1nc(-c2ccccc2)c(-c2ccccc2)[nH]1,?,10µM*,7.1µM*,-71%,?
C[C@H](CO)N1C[C@H](C)[C@@H](CN(C)Cc2ccc(C(=O)O)cc2)Oc2c(NS(=O)(=O)c3cn(C)cn3)cccc2C1=O,/,/,-26%,23%,2%
CCN1C(=O)c2ccccc2S(=O)c2ccc(C(=O)N3CCN(c4cccc(Cl)c4)CC3)cc21 (centres undefined),-36%[59 µM],?,-16%,16%,/
Cc1cc(C)n(CC(=O)Nc2ccc(F)c(F)c2)c(=O)c1C#N,17%[59 µM],-8%,-10%,15%,/
COc1cccc(C2=Nc3cccc4cccc(c34)N2)c1,16µM*,40µM*,50µM*,?,-11%
C#CCOCCOCCOCCNc1nc(N2CCN(C(=O)[C@H](CCCCN)n3cc(C(N)CO)nn3)CC2)nc(N2CCN(C(=O)[C@H](CCC(=O)O)n3cc(C(N)[C@H](C)CC)nn3)CC2)n1 (some centres undefined),?,40µM*,/,/,-18%
Cc1ccc(N2C(=N)/C(=C3/Nc4ccccc4S3)C(c3ccccc3)C2=O)cc1 (centres undefined),35µM*,11%,?,-3%,0%
COc1cccc(Cc2n[nH]c(=S)n2Cc2ccco2)c1,7.9µM*,-32%,14µM*,-7%,-3%
CS(=O)(=O)Nc1cccc(-c2ccc3ncnc(Nc4ccccc4)c3c2)c1,-28%[0.501 µM],/,/,/,/
CCOC(=O)Cc1csc(SCn2nnc3ccccc3c2=O)n1,45µM*,29%,1%,53%,-1%
CN(C)c1ccc(Cl)cc1N,25µM*,?,-5%,36%,-10%
COc1cc(C(=O)OCC(=O)N2CCC(Cc3ccccc3)CC2)cc(OC)c1OC,8.9µM*,6%,-2%,40%,-1%
O=C(O)C1OCC2(CO1)COC(C(=O)O)OC2 (centres undefined),/,/,?,10%,/
O=C1NC(=S)/C(=C\c2ccc(-c3ccccc3Cl)o2)S1,10µM*,18µM*,45µM*,?,?
O=C(CN1CCCC1)Nc1cc(F)ccc1F,3%,1%,-13%,30%,6%
OC(CNC1CCCCC1)COCCOc1ccc(Br)cc1 (centres undefined),-9%[59 µM],1%,-1%,24%,8%
CCOC(=O)c1c(/N=C/c2cccc([N+](=O)[O-])c2O)sc(C)c1C,7.1µM*,45µM*,50µM*,45µM*,-17%
O=C(CN1C(=O)C2(SCC(=O)N2c2ccc(F)cc2)c2ccccc21)NC1CCCCC1 (centres undefined),-10%[59 µM],2%[57.1 µM],-5%,32%,/
SMILES,G9a inh,BAZ2B inh,JMJD2A Tudor inh,HP1b binding inh,L3MBTL1 block
S=c1[nH]nc(-c2cccnc2)n1C1CCCCC1,20µM*,4%,5µM*,26%,9%
Cc1ccc(C2N(c3nccs3)C(=O)C3CCCN32)cc1 (centres undefined),13µM*,?,20µM*,14%,2%
COc1ccc(CNC(=O)CN(C(=O)c2ccc(CN3CCOCC3)o2)C2CCCC2)cc1,3.5µM*,-3%,-10%,30%,-1%
O=C(Cc1ccc(Cl)cc1)Nc1ccc(N2CCCC2)cc1,?,-3%,4%,11%,/
Cc1c(C(=O)Nc2ccncc2)sc2nc(-c3ccc(F)cc3)cn12,40µM*,-3%,-13%,44%,9%
O=C(Nc1ccccc1C(=O)OCc1cc(=O)n2nc(C3CC3)sc2n1)c1cccc(F)c1,13%[59 µM],-5%,5%,22%,/
